# This is a sample that favours compounds with a hit; in the whole collection about 4.2% have one here.
# ALOX12 inh: ALOX12 (human) lipoxygenase inhibition; purified 12hLO, xylenol orange hydroperoxide absorbance; Potency, µM (doses to about 108 µM), most hits filed as inhibitors; hit rate 1.1% among 580,000
#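 Purified human 12hLO at 150 nM in 25 mM Hepes, 0.01% Triton X-100, pH 7.0, preincubated 15 min at room temperature with compound. Reaction started with 40 uM arachidonic acid, 30 min at room temperature. Hydroperoxide measured by Fe-xylenol orange, 573/405 nm absorbance ratio.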
# Sfp inh: Sfp phosphopantetheinyl transferase inhibition. hit rate 3.5% among 310,000. Q9F4F7. Biochemical Sfp PPTase activity, qHTS. Potency, µM, usual class: inhibitors;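 also: the enzyme is Sfp with the accession as filed and its product quenches rhodamine fluorescence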
#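 Sfp 15 nM + cpd, 15 min RT; start w/ rhodamine-CoA 5 uM, BHQ-2-YbbR 12.5 uM (final); 50 mM Hepes pH 7.6, 10 mM MgCl2, 0.01% NP-40, 0.01% BSA; read 525/598 nm at 0 and 30 min.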
# VDR inh: blocks the human vitamin D receptor. P11473. VDR-SRC2-3 peptide fluorescence polarization, 2 h. Potency, µM, actives largely listed as inhibitors. hit rate 0.93% among 400,000
# Target sequence (P11473 whole entry, looked up): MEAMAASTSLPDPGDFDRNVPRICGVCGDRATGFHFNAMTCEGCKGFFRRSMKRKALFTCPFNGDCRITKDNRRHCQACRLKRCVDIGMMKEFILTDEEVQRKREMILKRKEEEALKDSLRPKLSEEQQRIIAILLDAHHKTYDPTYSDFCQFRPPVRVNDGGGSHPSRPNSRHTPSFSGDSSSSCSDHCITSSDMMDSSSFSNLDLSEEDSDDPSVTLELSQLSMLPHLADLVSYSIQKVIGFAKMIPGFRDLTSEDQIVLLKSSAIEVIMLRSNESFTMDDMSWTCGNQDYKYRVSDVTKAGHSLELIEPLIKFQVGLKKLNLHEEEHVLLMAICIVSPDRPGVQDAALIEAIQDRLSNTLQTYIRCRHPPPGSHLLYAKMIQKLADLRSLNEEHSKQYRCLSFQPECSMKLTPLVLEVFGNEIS
#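 Compounds are added to VDR with labelled SRC2-3 coactivator peptide and held 2 h at room temperature. Inhibition of the VDR–peptide interaction is then read as a change in fluorescence polarization.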
# PLK1 PBD inh: blocks phosphopeptide binding to human PLK1 polo-box domain. P53350. Plk1 PBD binding of FITC phosphopeptide, fluorescence polarization. Potency, µM, actives largely listed as inhibitors. hit rate 2.8% among 360,000. AID 720504; also: series mostly up to about 57 µM; nearly all actives have a fitted effect of over 65% in size
# VDR inh confirm: inhibits human vitamin D receptor, primary hit validation | shares compounds with VDR inh | VDR-coactivator inhibition assay, qHTS confirmation | Potency, µM, hits mostly inhibitors | hit rate 89% among 840 | AID 602199
# VDR FP: confirmation of human VDR-coactivator binding inhibitors, fluorescein label; shares compounds with VDR inh; VDR-coactivator binding, fluorescein fluorescence polarization; Potency, µM (doses to about 57.1 µM), actives largely listed as inhibitors; hit rate 48% among 840; AID 602200
# VDR bla: VDR (human) inhibition, cell-based beta-lactamase validation; shares compounds with VDR inh; VDR beta-lactamase reporter cells, FRET ratio; cells co-treated with VDR agonist LG190178; Potency, µM (doses to about 46.1 µM), actives largely listed as inhibitors; hit rate 23% among 840
# VDR viability: cell toxicity, VDR inhibitor hit counter-screen; shares compounds with VDR inh; hit rate 18% among 840; Potency, µM (titrated, usually from 48.3 µM), hits mostly cytotoxic; cytotoxicity counter-screen, cell viability, qHTS; also: nearly all actives have a fitted effect of over 75% in size
# TbPYK inh: Trypanosoma brucei pyruvate kinase inhibition, cherry-pick confirmation | hit rate 67% among 890 | shares compounds with PLK1 PBD inh | Potency, µM (top dose mostly 76.9 µM), hits mostly inhibitors | recombinant TbPYK, Kinase-Glo ATP luminescence; also: nearly all actives have a fitted effect of over 70% in size
# TbPYK ADP-Glo: inhibits T. brucei pyruvate kinase in orthogonal ADP-Glo assay; Potency, µM (titrated, usually from 76.9 µM), most hits filed as inhibitors; recombinant TbPYK, ADP-Glo luminescence, 60 min; hit rate 62% among 890; AID 720584; shares compounds with PLK1 PBD inh; also: nearly all actives have a fitted effect of over 75% in size
# A number is an active result; – = inactive; ? = inconclusive; · = not tested or not shown. Calls follow the shape of the dose curve; as a rule, active = well fitted curve in the direction sought with a large enough effect; inconclusive = small, poorly fitted or top-dose-only effect, or another doubt; inactive = no such curve, though single readings can be large; an effect the other way counts as inactive or inconclusive.
SMILES,ALOX12 inh,Sfp inh,VDR inh,PLK1 PBD inh,TbPYK inh,TbPYK ADP-Glo,others
COc1cc(C2CC(=O)N3CN(Cc4ccco4)CSC3=C2C#N)ccc1OCc1ccccc1 (stereo not given),25µM,3.5µM,?,?,?,1µM,
CCS(=O)(=O)c1ccc2oc(Nc3cccc(OC)c3)nc2c1,–,–,–,–,·,·,
CC(=S)/C=C1\Sc2ccccc2N1C,10µM,45µM,?,27µM,?,14µM,
Cc1ccc2cc(CN(CC(C)C)C(=O)C3CCCO3)c(=O)[nH]c2c1 (stereo not given),–,–,–,–,–,–,
CC(C)c1ccc(C2CC(=O)N3CN(Cc4ccco4)CSC3=C2C#N)cc1 (stereo not given),?,2.2µM,40µM,27µM,0.14µM,0.45µM,
Cc1ccnc(NC(=O)c2cccs2)c1,?,–,?,–,·,·,
C/C(=N\NC(=O)c1ccc(Cl)c(Cl)c1)c1ccc(Br)s1,–,–,–,–,·,·,
COc1cccc(CN2CCc3c(cc(C(=O)Nc4ccc(F)cc4C)n3C)C2)c1,–,·,·,·,·,·,
CC(=O)Nc1ccc(-c2csc(Nc3ccc(S(N)(=O)=O)cc3)n2)cc1,–,–,–,–,·,·,
O=C(CCC(=O)N1CCOc2ccccc21)NC1CCN(Cc2ccccc2)CC1,–,–,–,–,·,·,
Cc1ccc(NC(=O)CN(C)S(=O)(=O)c2ccc3c(c2)n(C)c(=O)c(=O)n3C)cc1,–,–,–,–,·,·,
Cc1ccc(N/C(N)=N/c2nc(CSc3ccccn3)cc(=O)[nH]2)c(C)c1,–,–,–,–,·,·,
CC(C)n1c(=O)[nH][nH]c1=S,35µM,8.9µM,50µM,11µM,1µM,2.5µM,
Cc1nc(SCC(=O)O)c(C#N)c(C)c1CC(=O)c1ccccc1,–,–,–,–,5.6µM,11µM,
N#Cc1c(NC(=O)c2cccnc2)sc2c1CCC2,?,–,–,–,·,·,
COc1ccc(C(=O)Nc2ccccc2Cc2ccccc2)c(OC)c1,–,–,–,–,·,·,
O=C(/C=C/c1ccc2ccccc2c1)c1cc2ccccc2o1,–,·,·,·,·,·,
CCC(=O)NC1=C(Cl)C(=O)C(NC(=O)CC)=C(Cl)C1=O,?,0.56µM,14µM,1.7µM,0.25µM,0.4µM,VDR inh confirm=6.7;VDR FP=5µM;VDR bla=15µM;VDR viability=13µM
Cc1ccc(CN2CCC(C(=O)Nc3ccc(Oc4cccnc4)cc3)CC2)cc1,–,–,–,–,·,·,
Cn1c(SCC(=O)NC2CCCCC2)nnc1-c1cccc(N)c1,–,–,–,–,?,?,
CCOCCCNC(=O)c1ccc2c(=O)n(Cc3ccc4c(c3)OCO4)c(=S)[nH]c2c1,–,–,–,–,·,·,
CCOC(=O)CCc1c(C)nc(SCC(=O)O)c(C#N)c1C,?,79µM,?,–,2.2µM,7.1µM,
N#CC1=C2SCN(Cc3ccccc3)CN2C(=O)CC1c1ccc2c(c1)OCO2 (stereo not given),40µM,1.8µM,50µM,19µM,?,?,
CC(C)(C)C(=O)COC(=O)C1(S(=O)(=O)c2ccc(Br)cc2)CCCC1,–,·,·,·,·,·,
O=C(CCSCCC(=O)NCc1ccco1)NCc1ccco1,–,16µM,?,21µM,?,?,
CC(=O)c1cccc(NC(=O)C2C3C=CC(C3)C2C(=O)O)c1 (stereo not given),–,–,–,–,·,·,
CCN1CCN(c2nc(C)nc3c2sc(=S)n3C)CC1,–,2.8µM,25µM,3µM,5.6µM,16µM,
O=C(O)/C=C/C(=O)c1ccc2c(c1)NC(=O)CO2,–,8.9µM,22µM,?,16µM,16µM,VDR inh confirm=9.5;VDR FP=?;VDR bla=–;VDR viability=–
